Some test systems named below: HCT-15 colon; HT29 colon; SNB-75 CNS; SNB-19 CNS; U251 CNS; PC-3 prostate; SK-MEL-5 melanoma; UACC-62 melanoma; LOX IMVI melanoma; SK-MEL-28 melanoma; SK-MEL-2 melanoma; EKVX NSCLC; SN12C renal; UO-31 renal; TK-10 renal; ACHN renal; CAKI-1 renal; A498 renal; CCRF-CEM leukemia; MOLT-4 leukemia.
Holding throughout (experiment): NCI-60 one-dose screen, 48 h (100 = growth as untreated, 0 = no growth, -100 = all killed)
What all share (conditions): 10 µM unless noted

The structures appear in SMILES notation. About 83,000 compounds went through this panel and 20% of them were active in at least one assay; those are over-represented in the sample as a whole.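 48-hour exposure, single concentration, 96-well plates; percent growth endpoint where 0 means no net growth. Active: below 10.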 Unmarked numbers belong to inactive results. Activity calls are given as the source filed them.

With `Cn1cc(-c2nonc2-c2c[nH]c3ccc(F)cc23)c2cc(Br)ccc21`, the growth is 30.4% in the experiment on HCT-15 colon; 20.9% with HT29 colon; 45.5% in the experiment on SNB-75 CNS; 58% in the experiment with SNB-19 CNS; 41.4% in the experiment with U251 CNS; 44.2% in the experiment on PC-3 prostate. Further, the growth is 76.6% in the experiment on SK-MEL-5 melanoma; 52.9% in the experiment with UACC-62 melanoma; 9.44% (active) in the experiment with LOX IMVI melanoma; 73.2% in the experiment with SK-MEL-28 melanoma; 71.5% in the experiment on SK-MEL-2 melanoma; 37.6% in the experiment on EKVX NSCLC. Moreover, the growth in the experiment on SN12C renal is 63.7%; in the experiment on UO-31 renal, 30.4%; in the experiment with TK-10 renal, 57%; with ACHN renal, 38.4%; in the experiment with CAKI-1 renal it was 25.3%; in the experiment with A498 renal, 44.8%. The growth was 40.7% with CCRF-CEM leukemia and 32.1% in the experiment with MOLT-4 leukemia.
On to `O=C1C(Cl)=C(NCCN2CCOCC2)C(=O)c2ncccc21`, for which the growth in the experiment with HCT-15 colon was -38% (active); in the experiment with HT29 colon it was -27.6% (active); in the experiment on SNB-75 CNS, 88.3%; in the experiment on SNB-19 CNS, 17.3%; with U251 CNS, 29.6%; with PC-3 prostate, 38.1%. For the same molecule, the growth with SK-MEL-5 melanoma is -94.1% (active); in the experiment with UACC-62 melanoma it was -51.2% (active); in the experiment on LOX IMVI melanoma it was -57.3% (active); in the experiment with SK-MEL-28 melanoma, -84.3% (active); in the experiment with SK-MEL-2 melanoma, -23.8% (active); in the experiment on EKVX NSCLC, -78.9% (active). The growth with SN12C renal is -69.2% (active); with UO-31 renal, -75.7% (active); in the experiment with TK-10 renal it was 28.3%; in the experiment on ACHN renal, -42.5% (active); in the experiment with CAKI-1 renal, 88.5%; in the experiment with A498 renal, 74.2%. Besides, the growth in the experiment on CCRF-CEM leukemia is 5.23% (active); in the experiment with MOLT-4 leukemia, 8.73% (active).
As for `CNC(=O)c1cc(Oc2ccc3nc(NC(=O)Nc4ccc(Cl)c(Cl)c4)sc3c2)ccn1`, the growth in the experiment with HCT-15 colon is 55%; in the experiment with HT29 colon it was 36.4%; in the experiment on SNB-75 CNS it was -38.3% (active); with SNB-19 CNS it was 74.9%; with U251 CNS, 24%; with PC-3 prostate it was -24.7% (active). Moreover, the growth is 72.7% with SK-MEL-5 melanoma; 75.8% in the experiment with UACC-62 melanoma; -91.9% (active) in the experiment with LOX IMVI melanoma; 41.4% with SK-MEL-28 melanoma; 80.8% with SK-MEL-2 melanoma; 8.47% (active) with EKVX NSCLC. In addition, the growth in the experiment on SN12C renal is 57.3%; in the experiment on UO-31 renal it was 39.9%; in the experiment with TK-10 renal, 66.3%; in the experiment with ACHN renal, 70%; in the experiment on CAKI-1 renal, 103%; in the experiment on A498 renal, 93.6%. The growth in the experiment with CCRF-CEM leukemia is 42.5%; in the experiment with MOLT-4 leukemia, 66.2%.
Turning to `CCOC(=O)C/C(=N\Nc1cc(=O)[nH]c2ccc(Cl)cc12)C(=O)OCC`, the growth with HCT-15 colon was 105%; in the experiment on HT29 colon, 109%; in the experiment on SNB-75 CNS it was 96.7%; in the experiment on SNB-19 CNS, 94.9%; in the experiment on U251 CNS it was 107%; in the experiment on PC-3 prostate, 88.3%. Further, the growth was 98.7% in the experiment on SK-MEL-5 melanoma; 92.5% with UACC-62 melanoma; 95.7% with LOX IMVI melanoma; 103% in the experiment with SK-MEL-28 melanoma; 116% with SK-MEL-2 melanoma; 105% in the experiment with EKVX NSCLC. In addition, the growth is 94.9% with SN12C renal; 83.7% in the experiment on UO-31 renal; 104% with TK-10 renal; 99.3% in the experiment on ACHN renal; 92.4% in the experiment on CAKI-1 renal; 108% with A498 renal. In addition, the values for the growth in the experiment with CCRF-CEM leukemia and in the experiment with MOLT-4 leukemia were -51.5% (active) and -0.305% (active), respectively.
In the case of `CN1CCN(Cc2ccc(NC(=O)c3cncc(C#Cc4cncc5[nH]ncc45)c3)cc2C(F)(F)F)CC1`, the growth in the experiment with HCT-15 colon was 10.6%; in the experiment with HT29 colon it was 11.1%; in the experiment on SNB-75 CNS it was 20%; with SNB-19 CNS it was 45.5%; with U251 CNS, 25.1%; in the experiment with PC-3 prostate, 1.19% (active). Also, the growth is 13.2% with SK-MEL-5 melanoma; -49.2% (active) with UACC-62 melanoma; -90% (active) in the experiment on LOX IMVI melanoma; -15.2% (active) with SK-MEL-28 melanoma; -52.4% (active) with SK-MEL-2 melanoma; 26.3% in the experiment on EKVX NSCLC. The growth in the experiment on SN12C renal is 8.48% (active); in the experiment on UO-31 renal, -25% (active); with TK-10 renal it was 12.5%; in the experiment on ACHN renal, -0.725% (active); with CAKI-1 renal, -52% (active); in the experiment on A498 renal, -49.5% (active). Moreover, the values for the growth in the experiment with CCRF-CEM leukemia and in the experiment with MOLT-4 leukemia were 7.31% (active) and 3.77% (active), respectively.
As to `COP(=O)(OC)c1nnn(-c2cccc([N+](=O)[O-])c2)c1C`, the growth in the experiment on HCT-15 colon is 106%; in the experiment with HT29 colon, 105%; in the experiment with SNB-75 CNS, 93.6%; with SNB-19 CNS, 105%; with U251 CNS, 99.7%; with PC-3 prostate, 98.7%. Further, the growth was 100% in the experiment on SK-MEL-5 melanoma; 99.2% in the experiment with UACC-62 melanoma; 96% with LOX IMVI melanoma; 113% in the experiment on SK-MEL-28 melanoma; 106% in the experiment with SK-MEL-2 melanoma; 106% in the experiment on EKVX NSCLC. The growth is 104% with SN12C renal; 84.5% in the experiment on UO-31 renal; 99% in the experiment with TK-10 renal; 106% in the experiment on ACHN renal; 97.2% with CAKI-1 renal; 101% in the experiment on A498 renal. In addition, the growth with CCRF-CEM leukemia is 104%; with MOLT-4 leukemia, 101%.
Take `N/C(=N\c1nc2ccccc2s1)NC(=NC1CCCCC1)NC1CCCCC1`: the growth was 1.34% (active) in the experiment with HCT-15 colon; 6.19% (active) with HT29 colon; 23.1% in the experiment with SNB-75 CNS; 4.28% (active) with SNB-19 CNS; -56.2% (active) with U251 CNS; 24.2% in the experiment on PC-3 prostate. In addition, the growth in the experiment with SK-MEL-5 melanoma was -74.8% (active); in the experiment on UACC-62 melanoma it was 52.8%; in the experiment on LOX IMVI melanoma, -100% (active); in the experiment with SK-MEL-28 melanoma it was -73.8% (active); with SK-MEL-2 melanoma, 41%; in the experiment with EKVX NSCLC it was 45.7%. In addition, the growth was 33.8% with SN12C renal; 20.1% in the experiment on UO-31 renal; 69.2% in the experiment with TK-10 renal; 17.1% in the experiment with ACHN renal; 23.2% with CAKI-1 renal; 45.8% in the experiment with A498 renal. Also, the growth with CCRF-CEM leukemia is -1.74% (active); in the experiment with MOLT-4 leukemia, 4% (active).

Values taken from PubChem BioAssay (NCI).
